# Measurements: PubChem BioAssay (NCATS)
# A number with no mark means an inactive call. Inconclusive results are not listed. Entries that show only a call come without a potency. Calls of active or inactive are those of the source. Calls follow the shape of the dose curve; as a rule, active = well fitted curve in the direction sought with a large enough effect; inconclusive = small, poorly fitted or top-dose-only effect, or another doubt; inactive = no such curve, though single readings can be large; an effect the other way counts as inactive or inconclusive.
# How the values were obtained:
# [1] = target: Cytochrome P450 2C19 (Homo sapiens) (UniProt P33261); test: qHTS for inhibitors of CYP2C19 against the NCATS DSHEA and TCM libraries (AID 1919974);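 also: luminescence from luciferin released by CYP2C19 oxidation of a pro-luciferin substrate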
# Summary of the method: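 Isoform-specific enzyme and substrate levels; enzyme-free wells as background. Reaction: 1x NADPH regenerating system, 30-45 min, room temperature, shielded from light; luminescent detection reagent added, 30 min.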
# [2] = KB-3-1 P-gp reporter qHTS against the NCATS DSHEA and TCM libraries (AID 1919975)
# Summary of the method: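 CellTiter-Glo luminescence viability readout; KB-3-1 parental cells, 500/well, attached ~4 h, then compound for ~72 h, 37C, 5% CO2. Bortezomib intraplate control.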
# [3] = target: Cytochrome P450 1A2 (Homo sapiens) (UniProt P05177); test: qHTS for inhibitors of CYPIA2 against the NCATS DSHEA and TCM libraries (AID 1919976); also: potency is read from the fitted curve at half-maximal effect
# Summary of the method: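 Furafylline served as the plate control. Compounds met CYP1A2 and pro-luciferin substrate 15 min before NADPH regeneration solution (1x) was added; after 30-45 min at RT, P450-Glo reagent was added for 30 min and luminescence was measured.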
# [4] = qHTS Counterscreen for compound interference against the NCATS DSHEA and TCM libraries (AID 1919978); conditions: firefly luciferase detection reagent interference, luminescence;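 also: compounds preincubated with 1 µM D-luciferin or buffer before detection reagent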
# Summary of the method: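 Luminescence counterscreen for detection-kit interference: compounds at 19.5 nM–39.8 uM final, 15 min RT with 1 uM D-luciferin or buffer only; detection reagent added, 30 min RT, then read.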
# [5] = Dual reporter qHTS for agonist of Pregnane X Receptor (hPXR) against the NCATS DSHEA and TCM libraries: Fluorescence readout (AID 1920058)
# Summary of the method: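 In this qHTS counter-read, reporter-bearing HepG2 cells in charcoal-stripped serum received substances for approximately 24 h before viability was assessed fluorometrically with CellTiter-Fluor.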
# [6] = target: Nuclear receptor subfamily 1 group I member 2 (Homo sapiens) (UniProt O75469); test: Dual reporter qHTS for antagonist of Pregnane X Receptor (hPXR) against the NCATS DSHEA and TCM libraries: Luminescence Readout (AID 1920060);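 also: HepG2 cells carrying hPXR luciferase reporter stimulated with rifampicin at 2 µM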
# Excerpt: (§1) Assay Development and Screening Technology Laboratory (ADST)
# (§2) National Center for Advancing Translational Sciences (NCATS), Rockville, MD
# (§3) National Institute of Health (NIH), Bethesda, Maryland
# (§4) Dietary Supplements and Natural Products have minor oversight of their safety and efficacy. We assembled a collection of Dietary Supplements and Natural Products (DSNP) as well as Traditional Chinese Medicinal (TCM) Plant extracts, which were screened against an in vitro panel of assays, including a liver cytochrome p450 enzyme panel, CAR/PXR signaling pathways, and P-gp transporter assays, to assess their activity. This pipeline facilitated the interrogation of Natural Product-Drug Interaction (NaPDI) through prominent metabolizing pathways. In addition, we compared the activity profiles of the DSNP/TCM substances with those of an approved drug collection. Many of the approved drugs have well-annotated mechanisms of action (MOA) while the MOAs for most of the DSNP and TCM samples remain unknown. Based on the premise that compounds with similar activity profiles tend to share similar targets or MOA, we clustered the library activity profiles to identify overlap with the NCATS Pharmaceutical Collection to predict the MOAs of the DSNP/TCM substances. Overall, we highlight four significant bioactivity profiles (measured by p-values) as examples of this prediction. To assess broad cytotoxicity, we employed screening against a HepG2 cell line. In addition, transporter-mediated drug interactions are utilized in the characterization of DDIs using a P-glycoprotein (P-gp) assays. To profile potential P-gp activity, a differential cell viability was measured against two cell lines: a parental KB-3-1 human cervical adenocarcinoma cell line and the drug-resistant subline KB-8-5-11 that overexpresses P-gp.
# To this end, we profiled both collections for potential CAR and/or PXR activity, employing a previously published 1536-well qHTS assay.
# [1] […]
# 8; Read; Fluorescence; ViewLux plate reader. […]
# 11; Read; Luminescence; ViewLux plate reader. […]
# [7] = Dual reporter qHTS for antagonist of Pregnane X Receptor (hPXR) against the NCATS DSHEA and TCM libraries: Fluorescence Readout (AID 1920061)
# Summary of the method: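 hPXR-Luc HepG2 cells exposed 24 h at 37 C to compounds with 2 uM rifampicin in antagonist mode; luciferase luminescence measured by ONE-Glo, with CellTiter-Fluor viability read beforehand.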
# [8] = target: Cytochrome P450 2D6 (Homo sapiens) (UniProt P10635); test: qHTS for inhibitors of CYP2D6 against the NCATS DSHEA and TCM libraries (AID 1919972)
# Summary of the method: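 qHTS, concentration–response format with most substances from 19.5 nM. CYP2D6 + pro-luciferin substrate, 15 min with compound, then 1x NADPH regen, 30–45 min RT dark. Glo detection 30 min, luminescence. Quinidine control.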
# [9] = target: Cytochrome P450 2C9 (Homo sapiens) (UniProt P11712); test: qHTS for inhibitors of CYP2C9 against the NCATS DSHEA and TCM libraries (AID 1919973); also: potency is read from the fitted curve at half-maximal effect
# Excerpt: as §1, §2, §3
# as §4, with “Based on the premise that compounds with similar activity profiles tend to share similar targets or MOA, we clustered the library activity profiles to identify overlap with the NCATS Pharmaceutical Collection to predict the MOAs of the DSNP/TCM substances.” left out, “To assess broad cytotoxicity, we employed screening against a HepG2 cell line. In addition, transporter-mediated drug interactions are utilized in the characterization of DDIs using a P-glycoprotein (P-gp) assays.” left out, “P-gp. […]” for “P-gp.”
# 9; Read; Luminescence; ViewLux plate reader. […]
# [10] = target: Nuclear receptor subfamily 1 group I member 2 (Homo sapiens) (UniProt O75469); test: Dual reporter qHTS for agonist of Pregnane X Receptor (hPXR) against the NCATS DSHEA and TCM libraries: Luminescence readout (AID 1920059)
# Summary of the method: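 hPXR-Luc HepG2 cells, 2000/well in 5% charcoal-stripped FBS medium, attached 5 h, then exposed 24 h at 37C to compounds. Viability by CellTiter-Fluor, then luciferase luminescence with ONE-Glo.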
# Chain of Cytochrome P450 2C19 (Homo sapiens) (P33261 whole entry, looked up, canonical isoform): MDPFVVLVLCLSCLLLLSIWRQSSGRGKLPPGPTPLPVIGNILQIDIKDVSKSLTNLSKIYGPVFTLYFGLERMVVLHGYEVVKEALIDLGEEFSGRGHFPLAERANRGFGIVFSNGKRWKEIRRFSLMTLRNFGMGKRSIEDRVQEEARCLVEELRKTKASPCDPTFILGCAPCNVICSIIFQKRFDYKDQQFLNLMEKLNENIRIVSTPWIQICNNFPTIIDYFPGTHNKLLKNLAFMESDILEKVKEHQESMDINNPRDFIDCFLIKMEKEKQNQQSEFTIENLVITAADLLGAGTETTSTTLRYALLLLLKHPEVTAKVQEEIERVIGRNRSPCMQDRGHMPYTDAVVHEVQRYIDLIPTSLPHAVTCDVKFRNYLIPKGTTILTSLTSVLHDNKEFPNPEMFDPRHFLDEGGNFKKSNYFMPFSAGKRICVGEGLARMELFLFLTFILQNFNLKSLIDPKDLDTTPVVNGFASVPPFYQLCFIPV
# Chain of Nuclear receptor subfamily 1 group I member 2 (Homo sapiens) (O75469 whole entry, looked up): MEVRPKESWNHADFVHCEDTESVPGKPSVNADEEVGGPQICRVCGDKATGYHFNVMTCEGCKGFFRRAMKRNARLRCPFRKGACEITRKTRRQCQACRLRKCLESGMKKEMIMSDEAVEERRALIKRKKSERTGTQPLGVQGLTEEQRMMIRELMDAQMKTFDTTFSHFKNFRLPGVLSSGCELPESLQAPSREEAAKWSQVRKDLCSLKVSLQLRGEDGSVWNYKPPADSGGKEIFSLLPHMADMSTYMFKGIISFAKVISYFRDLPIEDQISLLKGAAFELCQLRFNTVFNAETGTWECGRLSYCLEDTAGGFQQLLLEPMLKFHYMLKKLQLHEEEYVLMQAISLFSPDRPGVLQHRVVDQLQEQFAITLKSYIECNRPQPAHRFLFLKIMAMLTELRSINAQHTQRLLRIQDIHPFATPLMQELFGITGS
# Chain of Cytochrome P450 1A2 (Homo sapiens) (P05177 whole entry, looked up): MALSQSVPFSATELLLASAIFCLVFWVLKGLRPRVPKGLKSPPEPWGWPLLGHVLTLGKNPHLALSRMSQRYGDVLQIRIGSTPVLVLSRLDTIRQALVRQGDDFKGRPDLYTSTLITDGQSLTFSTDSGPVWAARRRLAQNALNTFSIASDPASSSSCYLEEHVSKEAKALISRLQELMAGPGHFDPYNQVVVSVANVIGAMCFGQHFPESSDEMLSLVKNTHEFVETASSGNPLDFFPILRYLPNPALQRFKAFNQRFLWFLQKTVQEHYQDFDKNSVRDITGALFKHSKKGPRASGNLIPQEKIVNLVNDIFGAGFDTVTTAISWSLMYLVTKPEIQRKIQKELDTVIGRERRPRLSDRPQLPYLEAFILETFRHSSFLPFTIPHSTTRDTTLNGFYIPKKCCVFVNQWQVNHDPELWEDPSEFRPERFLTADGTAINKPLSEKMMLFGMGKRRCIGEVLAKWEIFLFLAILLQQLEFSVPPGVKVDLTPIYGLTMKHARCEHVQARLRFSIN
# Chain of Cytochrome P450 2C9 (Homo sapiens) (P11712 whole entry, looked up): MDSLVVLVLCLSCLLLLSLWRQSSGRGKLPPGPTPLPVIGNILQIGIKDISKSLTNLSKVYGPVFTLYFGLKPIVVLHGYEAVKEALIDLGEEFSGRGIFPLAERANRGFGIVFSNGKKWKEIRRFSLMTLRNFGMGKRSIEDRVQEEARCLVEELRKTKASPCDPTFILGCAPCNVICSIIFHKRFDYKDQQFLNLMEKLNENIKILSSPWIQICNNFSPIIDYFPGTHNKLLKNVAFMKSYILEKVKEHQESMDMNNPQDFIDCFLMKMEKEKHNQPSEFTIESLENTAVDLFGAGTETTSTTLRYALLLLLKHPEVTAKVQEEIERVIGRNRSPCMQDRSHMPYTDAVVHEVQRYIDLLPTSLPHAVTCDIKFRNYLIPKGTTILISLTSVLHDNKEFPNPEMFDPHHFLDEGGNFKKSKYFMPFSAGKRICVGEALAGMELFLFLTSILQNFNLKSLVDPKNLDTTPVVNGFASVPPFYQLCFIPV
# Chain of Cytochrome P450 2D6 (Homo sapiens) (P10635 whole entry, looked up): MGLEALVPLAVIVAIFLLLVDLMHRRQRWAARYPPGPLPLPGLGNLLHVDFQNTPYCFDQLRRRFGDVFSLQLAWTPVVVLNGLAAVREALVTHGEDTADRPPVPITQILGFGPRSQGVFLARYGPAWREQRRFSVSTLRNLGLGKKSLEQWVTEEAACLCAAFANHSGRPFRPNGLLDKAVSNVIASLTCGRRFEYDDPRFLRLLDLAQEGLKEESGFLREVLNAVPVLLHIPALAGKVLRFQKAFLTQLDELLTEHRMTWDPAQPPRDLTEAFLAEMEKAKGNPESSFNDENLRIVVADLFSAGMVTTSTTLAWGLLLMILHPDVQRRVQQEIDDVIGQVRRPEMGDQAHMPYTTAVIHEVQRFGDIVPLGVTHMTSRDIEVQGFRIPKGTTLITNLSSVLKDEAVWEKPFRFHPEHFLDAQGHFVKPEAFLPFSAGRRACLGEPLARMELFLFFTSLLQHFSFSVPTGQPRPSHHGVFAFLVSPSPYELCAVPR
SMILES,outcome [1],outcome [2],Potency [3],max response [4] [%],outcome [5],outcome [6],outcome [7],outcome [8],Potency [9],outcome [10]
C[C@@]12C[C@@]3(O)O[C@@H](O1)[C@]1(COC(=O)c4ccccc4)[C@@H]3C[C@@]12O[C@@H]1O[C@H](CO)[C@@H](O)[C@H](O)[C@@H]1O,inactive,inactive,inactive,0.508,inactive,inactive,inactive,–,–,–
C=C(C)[C@@H]1CC[C@]2(C(=O)O)CC[C@]3(C)[C@H](CC[C@@H]4[C@@]5(C)CC[C@H](O)C(C)(C)[C@@H]5CC[C@]43C)[C@@H]12,inactive,–,inactive,1.9,inactive,–,inactive,inactive,inactive,–
COc1ccc(C(C)=O)c(O)c1,–,inactive,15.8 µM (active),3.21,inactive,inactive,inactive,inactive,–,inactive
O=C1c2c(O)cccc2[C@@H]([C@@H]2O[C@H](CO)[C@@H](O)[C@H](O)[C@H]2O)c2cc(CO)cc(O)c21,inactive,inactive,–,-13.5,inactive,inactive,inactive,–,11.2 µM (active),inactive
